In PubChem BioAssay AID1626 (SRMLSC, 2009):
Screen size: about 220,000 compounds; about 2,000 (0.91%) were called active. Inconclusive results (about 2%) are left out. These entries were drawn from the full list. Results with a measured potency or affinity are listed apart. Values without a mark were called inactive. Cut-off read from the data, not from the text of the source: inconclusive = inhibition above about 80% without an active follow-up result; inactive = below that; test concentration not stated here.

Experiment: M. tuberculosis H37Rv growth inhibitors, H37Rv strain (AID 1626);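 note: bacteria incubated seven days before Alamar blue readout; 0% = bacteria only wells and 100% = bacteria with antibiotic wells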
Conditions: hits give high values, concentration not given here

Structure (SMILES)	inhibition
COc1cc(-c2nc3n(n2)C(c2ccncc2)C(C(N)=O)=C(C)N3)cc(OC)c1OC (centres undefined)	-5.67%
COc1cccc(C2=CC(c3cccc(OC)c3OC)n3nnnc3N2)c1 (centres undefined)	-6.61%
O=C(COC(=O)c1cc(S(=O)(=O)N2CCCC2)ccc1O)Nc1ccc(S(=O)(=O)N2CCOCC2)cc1	1.29%
CN1CCC(N(C)C(=O)c2cc(=O)c3ccccc3o2)CC1	18.1%
Cc1sc2nc(CSc3ccccc3)nc(N3CCN(C)CC3)c2c1C	0.24%
CCOC(=O)c1sc2nc(CSc3ccccc3)nc(NCCN(C)C)c2c1C	-5.4%
CCC(C)NC(=O)c1c(N)n(/N=C/c2cccnc2)c2nc3ccccc3nc12 (centres undefined)	7.17%
CC(C)CNC(=O)c1c(N)n(/N=C/c2ccccn2)c2nc3ccccc3nc12	-5.94%
Cc1ccc(CSCc2ccc(C(=O)NCC3CCCO3)o2)cc1 (centres undefined)	6.03%
CCOC(=O)c1ccc(NC(=S)N2CCN(c3ccc(N4CCOCC4)nn3)CC2)cc1	4.49%
CC(C)C(NC(=O)c1ccccc1)C(=O)NC1=NCCS1 (centres undefined)	-2.59%
O=C(Nc1nc2ccccc2s1)c1cc(-c2ccccc2)nn1-c1ccccc1	-3.23%
CCc1nnc(NC(=O)c2cc(-c3ccccc3)nn2-c2ccccc2)s1	19.3%
CC(OC(=O)CCC(=O)c1cccs1)C(=O)Nc1ccc(Cl)cn1 (centres undefined)	2.41%
OC1CCN(c2cc(-c3ccccc3)nc3cc(-c4ccc(F)cc4)nn23)CC1	5.18%
Fc1ccc(-c2cc3nc(-c4ccccc4)cc(N4CCOCC4)n3n2)cc1	1.89%
O=C(O)C(Oc1ccc2c3c(c(=O)oc2c1)CCC3)c1ccccc1 (centres undefined)	-10.3%
Cc1ccc(Nc2nnc(SCC(=O)Nc3ncc(S(=O)(=O)c4ccc([N+](=O)[O-])cc4)s3)s2)cc1	0%
Cc1nnc(SCC(=O)Nc2ncc(S(=O)(=O)c3ccc([N+](=O)[O-])cc3)s2)s1	-0.12%
COc1ccc(OCC(O)CNC(=O)Nc2cc(C)cc(C)c2)cc1 (centres undefined)	-16.7%
CCOC(=O)C(Cc1ccccc1)C(=O)Nc1ccc(NC(=O)C(Cc2ccccc2)C(=O)OCC)cc1 (centres undefined)	3.39%
CCOC(=O)C(Cc1ccccc1)C(=O)Nc1ccccc1C (centres undefined)	-5.73%
COC(=O)c1cn(NC(=O)Cc2cccc(OC)c2)c(=O)c2ccccc12	3.66%
CC1CCN(S(=O)(=O)N2CCC(C(=O)NCc3cccs3)CC2)CC1	-4.64%

Structure (SMILES)	inhibition
Cc1cc(C(=O)COc2ncnc3sccc23)c(C)n1C	-3.73%
Cc1noc(-c2ccccc2OC(=O)c2ccccc2)n1	1.9%
COC(=O)c1cc(Sc2c(Cl)cccc2Cl)ccn1	34%
COC(=O)c1ncccc1SC	-0.23%
S=C(NCc1ccco1)Nc1ccc(Br)cc1Cl	4.87%
O=C(c1c[nH]cc1-c1ccccc1)c1cccc2ccccc12	-3.22%
O=c1cc(-c2ccccc2)c2ccccc2[nH]1	-8.75%
COc1ccc(C(CC(=O)Nc2ccccc2OC)n2cccc2)cc1 (centres undefined)	3.19%
CCOC(=O)N1CCN(C(=O)CN(c2ccc(OC)cc2)S(C)(=O)=O)CC1	-8.65%
CCn1c(=O)c(C(=O)NC(C)C)c(O)c2ccccc21	0.51%
O=S(=O)(Nc1ccccc1)c1ccc(-c2csnn2)cc1	8.85%
CCN(CC)C(=O)CN(c1cc(Cl)ccc1OC)S(=O)(=O)c1ccc(C)c([N+](=O)[O-])c1	4.94%
O=C(COc1ccc(Cl)cc1)NCc1nnc2c3ccccc3c(-c3ccccc3)nn12	32.3%
O=C(NCc1nnc2c3ccccc3c(-c3ccccc3)nn12)c1ccccc1Cl	17.6%
CCn1nc(C(=O)NCCc2ccc(S(N)(=O)=O)cc2)c2ccccc2c1=O	-2.56%
COc1cc(C(CCN2CCCCC2)c2c(OC)cc(OC)c3c(-c4ccccc4)cc(=O)oc23)cc(OC)c1OC (centres undefined)	10.2%
COc1ccc(C(CCN2CCN(c3ccccc3)CC2)c2c(OC)cc(OC)c3c(-c4ccccc4)cc(=O)oc23)cc1 (centres undefined)	6.72%
COc1ccc(C(CCN2CCCC2)c2c(OC)cc(OC)c3c(-c4ccccc4)cc(=O)oc23)cc1 (centres undefined)	64.5%
COc1cc(OC)c2c(-c3ccccc3)cc(=O)oc2c1C(CCN1CCN(c2ccccc2)CC1)c1ccc(N(C)C)cc1 (centres undefined)	13.6%
CC(C)CCn1nnnc1C(C(C)C)N1CCC(C(N)=O)CC1 (centres undefined)	-6.25%
CC(/C=C/c1ccco1)=N\NC(=O)c1cc(C)[nH]n1	-12%
O=C(Nc1ccccc1O)c1cc(S(=O)(=O)N2CCOCC2)ccc1Cl	6.89%
NNc1nc(-c2ccccc2)cs1	4.39%
Fc1ccc(/C=C\c2nccc3c2[nH]c2ccccc23)cc1	8.94%

Structure (SMILES)	inhibition
Cc1ccc(/C=C\c2nccc3c2[nH]c2ccccc23)cc1	42.1%
Cc1ccc(/C=N/NC(=O)Cn2nnc(N)n2)cc1	-5.78%
CCC(C)[C@H](NC(=O)NCCC1=CCCCC1)C(=O)OC (some centres undefined)	-7.06%
O=C(CSc1ncccn1)N/N=C/c1ccc(OC2CSC2)cc1	0.1%
CCc1ccc(-c2nn(-c3cc(Cl)ccc3[N+](=O)[O-])c(=O)c3ccccc23)cc1	3.9%
CC(C)=C1SC(N2CCOCC2)=NC1=O	-2.58%
Cc1c(C(=O)O)cccc1N1C(=O)Nc2ccccc2N1O	5.34%
Cc1ccc(Nc2nc(CSc3n[nH]c(N)n3)cs2)cc1	9.31%
c1ccc(-c2nc(CSc3nnc(-c4cccs4)o3)cs2)cc1	2.37%
Clc1ccc(-c2nnc(CSc3nnc(-c4cccs4)o3)o2)cc1	12.5%
c1ccc(-c2nnc(CSc3nnc(-c4cccs4)o3)o2)cc1	39.4%
O=C(Nc1nc(-c2cccc3ccccc23)cs1)c1ccc2c(c1)S(=O)(=O)c1ccccc1C2=O	4.24%
Cc1cccc(NC(=S)N(Cc2cccs2)Cc2cc3cc(C)ccc3[nH]c2=O)c1	8.62%
CC(=O)O/C(=C\c1cn(C(C)=O)c2ccccc12)C(=O)O	7.86%
COc1cc(OC)cc(-c2nnc(SCC(=O)N3CCCCC3)o2)c1	13.8%
CCOC(=O)CSc1nnc(-c2cccnc2)o1	-8.92%
CCCCN(CCCC)C(=O)CSc1nnc(-c2cc(OC)c(OC)c(OC)c2)o1	5.31%
CCOC(=O)N1CCN(C(=O)CSc2nnc(Cc3ccccc3)o2)CC1	3.59%
O=C(CSc1nnc(COc2ccccc2)o1)N1CCN(c2ccccc2)CC1	7.79%
COc1cc(OC)cc(-c2nnc(SCC(=O)N3CCCC3)o2)c1	14.8%
CCOC(=O)CSc1nnc(-c2ccccc2)o1	27.1%
COc1cc(-c2nnc(SCC(=O)c3ccccc3)o2)cc(OC)c1OC	-0.24%
Cc1ccc(C)n1-c1c(C(=O)NN)cnn1-c1ccccc1	-0.22%
C=CCn1c(-c2cccnc2)n[nH]c1=S	4.66%

Structure (SMILES)	inhibition
O=C1CCC/C(=N\NC(=O)COc2ccc(Cl)cc2)C1	-2.69%
O=C(Cn1cnc2ccccc2c1=O)Nc1ccccc1N1CCOCC1	2.06%
CN1CCN(c2ccccc2NC(=O)c2cc(Br)ccc2Cl)CC1	12.3%
COC(=O)C(Cc1ccccc1)NC(=S)NC(=O)c1ccccc1 (centres undefined)	3.22%
COc1cc(-c2nnc(SCC(=O)N3CCCC3)o2)cc(OC)c1OC	-3.99%
CCOC(=O)c1c(C)[nH]c(C)c1C(=O)CSc1nnc(-c2cc(OC)c(OC)c(OC)c2)o1	-2.95%
COc1ccc(N2CCC(CNC(=O)Nc3cccc(OC)c3)C2)cc1 (centres undefined)	8.56%
CCOCC(=O)Nc1ccc([N+](=O)[O-])cc1C	4.52%
COc1ccc(NC(=S)N2C3CCC2CC(NC(=O)NC24CC5CC(CC(C5)C2)C4)C3)c(OC)c1 (centres undefined)	40.3%
COc1ccc(CC2(CO)CCN(Cc3cc4ccccc4o3)CC2)cc1	5.84%
CC(Sc1ccccc1)C(=O)NN=C1CCCC1 (centres undefined)	-0.55%
COc1ccc(N2CCN(CC(=O)Nc3nnc(-c4ccccc4)s3)CC2)cc1	73.3%
CC1CCc2nc(NC(=O)CN3CCOCC3)sc2C1 (centres undefined)	23.3%
CC1CCc2nc(NC(=O)CN3CCN(c4ccc(F)cc4)CC3)sc2C1 (centres undefined)	18.4%
CC1CCc2nc(NC(=O)CN3CCN(Cc4ccc5c(c4)OCO5)CC3)sc2C1 (centres undefined)	64.4%
O=C(O)c1ccccc1NC(=S)NC(=O)c1sc2ccccc2c1Cl	-3.63%
CCOC(=O)C(C)Sc1nc(=O)n2ccccc2n1 (centres undefined)	-0.38%
Clc1cccc(Cl)c1CSc1nnc(CN2CCOCC2)n1-c1ccccc1	-7.41%
O=C(O)CCC(=O)Nc1ccc(Br)cc1C(=O)c1ccc(Cl)cc1	-5.88%
COc1ccccc1COCC(O)CN(Cc1ccco1)Cc1ccccc1O (centres undefined)	11.4%
COc1ccc(/C=C/C(=O)C(C)(C)C)cc1OC	7.04%
COc1ccc(/C=C/C(=O)O)cc1OC	-4.92%
